In PubChem BioAssay AID485290 (National Center for Advancing Translational Sciences (NCATS), 2010):
“And” between values parts separate entries of the source, which are not always exact repeats. Equal values may be shown once. Hit rate of the full screen: of about 350,000 compounds, about 990 (0.28%) were called active. Another 2% or so got no clear call; they are omitted. Calls come from the whole dose curve; as a rule, active = well fitted inhibition curve with a large enough effect; inconclusive = small, poorly fitted or top-dose-only effect; inactive = no such curve, though single readings can be large or run the other way. Shown is part of a subset that was picked to be rich in actives. A call without a number means that no potency is given here. The source holds several records for some structures; these can differ, active in one and inactive in another.
Note: nearly all actives have a fitted effect of over 40% in size.
Potency is the fitted concentration of half-maximal effect.

Each molecule was assayed against Tyrosyl-DNA phosphodiesterase 1 (Homo sapiens) (UniProt Q9NUW8) (assay: qHTS Assay for Inhibitors of Tyrosyl-DNA Phosphodiesterase (TDP1)). Conditions: recombinant TDP1, AlphaScreen DNA substrate cleavage; series mostly up to 130 µM.
Tyrosyl-DNA phosphodiesterase 1 (Homo sapiens), sequence (Q9NUW8 whole entry, looked up): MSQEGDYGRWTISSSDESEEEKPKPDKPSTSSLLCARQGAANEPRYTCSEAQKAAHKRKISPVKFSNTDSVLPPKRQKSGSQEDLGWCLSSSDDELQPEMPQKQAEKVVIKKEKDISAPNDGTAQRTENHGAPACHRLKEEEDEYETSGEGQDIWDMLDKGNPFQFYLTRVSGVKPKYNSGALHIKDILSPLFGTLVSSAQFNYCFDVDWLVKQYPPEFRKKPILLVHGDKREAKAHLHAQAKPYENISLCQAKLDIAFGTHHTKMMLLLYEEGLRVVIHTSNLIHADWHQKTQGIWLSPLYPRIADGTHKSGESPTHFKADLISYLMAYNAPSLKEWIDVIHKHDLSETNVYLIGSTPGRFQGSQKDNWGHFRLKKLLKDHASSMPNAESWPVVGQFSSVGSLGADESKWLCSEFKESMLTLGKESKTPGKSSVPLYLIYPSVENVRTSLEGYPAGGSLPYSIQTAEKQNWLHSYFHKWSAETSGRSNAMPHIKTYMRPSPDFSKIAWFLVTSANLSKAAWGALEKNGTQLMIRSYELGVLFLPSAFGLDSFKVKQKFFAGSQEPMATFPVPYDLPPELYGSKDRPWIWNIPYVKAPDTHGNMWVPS
How it was run: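 Tdp1 1 nM final; 15 min RT w/ cpd; substrate 15 nM, 5 min; beads 10 ug/ml, 10 min; AlphaScreen read. Neg ctrl: no enzyme.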
For `COc1ccc(-c2nc3sc(CCNC(=O)C(C)(C)C)c(C)n3n2)cc1`, the Potency was “inactive”. For `COc1ccc(C2Nc3ccccc3C(=O)N2Cc2ccc(CNC(=O)CO)cc2)cc1COc1ccc(NC(C)=O)cc1` (configuration not stated), the Potency was “inactive”. In the case of `O=C(CNC(=O)c1ccc(Cl)cc1Cl)OC(C(=O)Nc1cc(C(F)(F)F)ccc1Cl)c1ccccc1` (configuration not stated), the Potency is reported as “inactive”. With `CN(C)c1ccc(C(CNS(=O)(=O)c2cc(F)ccc2F)N2CCOCC2)cc1` (configuration not stated) the Potency was “inactive”. With `CCc1ccc(OCCCn2c(CCCNC(=O)C3CCCCC3)nc3ccccc32)cc1` the Potency was “inactive”. With `NC(=O)CSc1nnc(NC(=O)c2ccc3ccccc3c2)s1` the Potency was “inactive”. In the case of `Cc1ccccc1NC(=O)CN1C(=O)N/C(=C\c2cccn2-c2cccc(C(=O)O)c2)C1=O`, the Potency is reported as 1.41 µM (active). In the case of `Cc1ccc(S(=O)(=O)NC(N)=NCCC[C@@H](NC(=O)CNC(=O)c2ccccc2)C(=O)Nc2cc(C(F)(F)F)ccc2Cl)cc1`, the Potency is reported as “inactive”. `Cc1ccc(-c2nnc3ccc(SCC(N)=O)nn23)cc1` was tested, and the Potency was “inactive”. `O=S(=O)(c1ccc2c(c1)OCCCO2)N1CCN(S(=O)(=O)c2c(F)cccc2F)CC1` was tested, and the Potency was “inactive”. In the case of `COc1ccc(-c2nn(-c3ccccc3)cc2/C=C2/SC(=S)N(CCCC(=O)O)C2=O)c(C)c1`, the Potency is reported as 39.8 µM (active). In the case of `COc1ccc(Nc2cc(C(=O)NCCCN(C)c3ccccc3)c3ccccc3n2)c(OC)c1`, the Potency is reported as “inactive”. `CNS(=O)(=O)c1cccc(C(=O)OCC(=O)N2c3ccccc3NC(=O)C2(C)C)c1` was tested, and the Potency was 31.6 µM (active). In the case of `O=C(CNC(=O)c1ccc(Cl)c(C(F)(F)F)c1)OC(C(=O)Nc1cc(C(F)(F)F)ccc1Cl)c1ccccc1` (configuration not stated), the Potency is reported as “inactive”. With `CO/N=C(\C(=O)N[C@@H]1C(=O)N2C(C(=O)O)=C(COC(C)=O)CS[C@H]12)c1csc(N)n1` (stereo in doubt) the Potency was “inactive and 10 µM (active) and 20 µM (active)”. With `CCOC(=O)c1scc(-c2ccccc2)c1S(=O)(=O)Nc1ccccc1F` the Potency was “inactive”. For `Cc1cc2c(s1)c1cnn(Cc3c(F)cccc3Cl)c(=O)c1n2C`, the Potency was “inactive”. For `COc1ccc(Cc2nc3ccc(C(=O)NCc4ccccc4Cl)cc3o2)cc1`, the Potency was “inactive”. For `CCCCCCC1(C)NC(c2ccc3c(c2)OCO3)=CC(c2ccccc2O)N1` (configuration not stated), the Potency was “inactive”. With `CC1CCCN(C(=O)c2cc(-c3ccco3)nc3ccccc23)C1` (configuration not stated) the Potency was “inactive”. `COC(=O)Cc1ccc(N(Cc2ccccc2F)S(=O)(=O)c2ccc(Br)cc2)cc1` was tested, and the Potency was “inactive”. For `COc1cccc(NC(=O)c2ccc3nc(CCc4ccccc4)oc3c2)c1`, the Potency was “inactive”. With `O=C(CCC1CCCN(C(=O)c2ccc(F)c(F)c2)C1)N1CCN(c2ccccn2)CC1` (configuration not stated) the Potency was “inactive”. `COC(=O)c1ccc(NC(=O)CSc2n[nH]c(-c3ccccc3)n2)cc1` was tested, and the Potency was “inactive”. For `CCCS(=O)(=O)Nc1cccc(-c2cn3ccsc3n2)c1`, the Potency was “inactive”. `Cc1cc(=O)oc2cc(NC(=O)C(C)Oc3ccccc3)ccc12` (configuration not stated) was tested, and the Potency was 56.2 µM (active). In the case of `COC(=O)c1ccc(NC(=O)CCc2c(C)nn(-c3ccc(N4CCCC4)nn3)c2C)cc1`, the Potency is reported as “inactive”. With `CC(C)c1ccc(C2CC(=O)N3CN(C4CCCCC4)CSC3=C2C#N)cc1` (configuration not stated) the Potency was “inactive”. With `Cc1ccc(C2C=C(c3ccc(Cl)cc3)Nc3nc(NC(=O)CCC(=O)O)nn32)cc1` (configuration not stated) the Potency was “inactive”. For `CCOC(=O)Cn1c(=O)n(-c2ccccc2OC)c2nc(-c3cccc(F)c3)nc(C(N)=O)c21`, the Potency was “inactive”. With `Oc1ccc(Cl)cc1C1C=C(c2ccc3c(c2)OCO3)NC(c2ccc(F)c(Br)c2)N1` (configuration not stated) the Potency was “inactive”. With `COc1ccc(C(=O)Nc2ccc(-n3nncc3-c3ccccc3)cc2)cc1OC` the Potency was “inactive”. With `CC(=O)NS(=O)(=O)c1ccc(NC(=O)C2C3C=CC(C3)C2C(=O)O)cc1` (configuration not stated) the Potency was 79.4 µM (active). In the case of `N#Cc1c(N2CCCCC2)nc(N)c2c(N)nc(SCC(=O)O)cc12`, the Potency is reported as 50.1 µM (active). `Cc1ccnc2nc(C(=O)Nc3nnc(-c4ccccc4)o3)nn12` was tested, and the Potency was 50.1 µM (active). `N#Cc1nc(Nc2cc(F)cc(Cl)c2)nc(NC2CCCC2)n1` was tested, and the Potency was “inactive”. `N#CN1CCC(NS(=O)(=O)c2cccc(F)c2)C1` (configuration not stated) was tested, and the Potency was “inactive”. For `O=C(CCc1ccccc1)NCCc1cccs1`, the Potency was “inactive”. For `Cc1csc(NC(=O)CSc2nc(=O)cc(N)n2-c2ccc(F)cc2)n1`, the Potency was “inactive”. In the case of `COc1ccc(CCn2c3c(c(=O)[nH]c2=S)CN(C(C)C)CN3)cc1OC`, the Potency is reported as “inactive”. `COc1ccccc1NC(=O)C(=O)c1cc(C)n(-c2ccccc2F)c1C` was tested, and the Potency was “inactive”. In the case of `COc1ccc(/C=C2\SC(=S)N(CCC(=O)Nc3ccccn3)C2=O)cc1OC`, the activity change, negative = inhibition is reported as 5.5% [at 0.0935 µM] (inactive). With `O=C(Nc1cccc2cccnc12)C(F)(F)F` the Potency was “inactive”. With `Cc1ccc(C(=O)O)cc1-c1ccc(/C=C2\SC(=O)N(CC(=O)Nc3ccc4c(c3)OCO4)C2=O)o1` the Potency was 10 µM (active). For `O=Cc1ccc(OCc2cn3ccccc3n2)cc1`, the Potency was “inactive”. In the case of `Cn1cccc1/C=C1\SC(=O)N(CC(=O)Nc2ccc(F)cc2)C1=O`, the Potency is reported as “inactive”. With `COc1cccc(NC(=O)C(=O)NCC(c2ccc3c(c2)OCO3)N2CCN(C)CC2)c1` (configuration not stated) the Potency was “inactive”. With `Cc1ccc(-n2ncc3c(NCCCn4ccnc4)ncnc32)cc1Cl` the Potency was “inactive”. For `CSc1nnc(SCc2nc3sc(C(=O)O)c(C)c3c(=O)[nH]2)s1`, the Potency was 22.4 µM (active). For `CCOC(=O)c1ccc(NC(=O)CC2C(=O)N(c3ccccc3)C(=O)N2Cc2cccs2)cc1` (configuration not stated), the Potency was “inactive”. For `Cc1ccc(Cn2ncc3c4sc(C)cc4n(C)c3c2=O)c(C)c1`, the Potency was “inactive”. In the case of `Cc1ccc2ccc3c(c2n1)NS(=O)(=O)c1ccccc1-3`, the Potency is reported as “inactive”. For `O=C(Nc1ccc2nc(SCCOc3ccccc3Cl)sc2c1)c1ccco1`, the Potency was “inactive”. In the case of `O=[N+]([O-])c1ccc(S(=O)(=O)N2CCN(c3nc(-c4ccccc4)nc4ccccc34)CC2)cc1`, the Potency is reported as “inactive”. In the case of `Fc1ccccc1Oc1ncnc2c1oc1ccccc12`, the Potency is reported as “inactive”. `COC(=O)c1ccccc1NC(=O)c1ccc2c(=O)n3c(nc2c1)CCCCC3` was tested, and the Potency was “inactive”. For `N#Cc1ccc(OC2=NS(=O)(=O)c3ccccc32)cc1`, the Potency was “inactive”.
